Measured values reported in PubChem BioAssay AID720566 (Broad Institute, 2013).
Entries with a potency or affinity are not part of this list.

Each molecule was assayed against Protein disulfide-isomerase A6 (Homo sapiens) (UniProt Q15084) (assay: reduced insulin turbidity driven by ERp5 (PDIA6) – biochemical, absorbance 650 nm, cherry-picked samples, dose response (AID 720566;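 also: negative values mean less insulin aggregation so ERp5 inhibition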)). Conditions: Recombinant ERp5 insulin aggregation; series mostly up to 35 µM; activity change, negative = inhibition: at the top concentration;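 active = in all runs, an absorbance decrease of 25% or more of the average positive control decrease; inconclusive = runs conflict, with both active and inactive results; inactive = all runs inactive, opposite-direction effects included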.
Protein disulfide-isomerase A6 (Homo sapiens), sequence (Q15084 whole entry, looked up): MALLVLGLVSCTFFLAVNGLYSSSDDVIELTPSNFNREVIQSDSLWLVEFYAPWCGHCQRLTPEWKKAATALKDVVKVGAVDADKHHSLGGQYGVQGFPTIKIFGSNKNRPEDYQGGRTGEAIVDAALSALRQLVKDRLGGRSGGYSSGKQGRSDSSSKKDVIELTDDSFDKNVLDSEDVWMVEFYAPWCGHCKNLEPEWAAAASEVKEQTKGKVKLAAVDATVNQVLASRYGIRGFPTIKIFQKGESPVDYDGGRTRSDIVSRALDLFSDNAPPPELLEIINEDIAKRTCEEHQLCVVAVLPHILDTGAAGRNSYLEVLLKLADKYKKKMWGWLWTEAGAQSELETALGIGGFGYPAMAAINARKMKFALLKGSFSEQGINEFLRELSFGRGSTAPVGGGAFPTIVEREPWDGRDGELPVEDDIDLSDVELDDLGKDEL

Activity change, negative = inhibition, inactive:
C[C@@H]1CN([C@@H](C)CO)C(=O)Cc2cc(NS(=O)(=O)c3cccs3)ccc2O[C@H]1CN(C)C(=O)Nc1ccc(C(F)(F)F)cc1 6.89%, CO[C@H]1CN(C)C(=O)c2cc(NC(=O)CC(F)(F)F)ccc2OC[C@H](C)N(C(=O)C2CC2)C[C@@H]1C 2.98% [at 30 µM], C[C@@H]1CN([C@@H](C)CO)C(=O)Cc2cc(NC(=O)Cc3ccccc3)ccc2O[C@@H]1CN(C)C(=O)Nc1ccc(C(F)(F)F)cc1 1.83%, C[C@@H]1CCCCO[C@@H](CN(C)C(=O)CCC(F)(F)F)[C@H](C)CN([C@@H](C)CO)C(=O)c2cc(NS(=O)(=O)c3ccc(Cl)cc3)ccc2O1 5.59%, O=C(C[C@@H]1C[C@H]2c3cc(NC(=O)Nc4ccccc4F)ccc3O[C@H]2[C@H](CO)O1)NCC(F)(F)F 0.289%, Cc1ccc(S(=O)(=O)N2CCN(C(=O)CCc3nc4ccccc4c(=O)[nH]3)CC2)c(C)c1 22.1%, C[C@@H]1CN([C@@H](C)CO)S(=O)(=O)c2ccc(C#Cc3cccnc3)cc2O[C@H]1CN(C)C(=O)CN(C)C 0.482%, C[C@H]1CN([C@@H](C)CO)C(=O)CCCn2cc(nn2)CO[C@@H]1CN(C)Cc1cccc(C(F)(F)F)c1 1.68%, Cc1ccc(S(=O)(=O)N(C)C)cc1NC(=O)COC(=O)C1(c2ccccc2)CC1 9.17%, CC(=O)Nc1ccc2c(c1)C(=O)N(C)[C@H]1CC[C@H](CC(=O)NCC3CC3)O[C@@H]1CO2 1.68%, O=C(CN1C(=O)NC2(CCCC2)C1=O)Nc1cc(C(F)(F)F)ccc1N1CCCCC1 13.5%
